# The list is not random: actives were taken first. Their share in the collection is about 7%.
# proKLK7 act: activators of human kallikrein-7 zymogen; purified proKLK7, EDANS-DABCYL substrate fluorescence; 100% is mature enzyme control, 0% vehicle; activation, % at 7 µM; P49862; 370,000 tested, 0.9% active; AID 652039;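 active = activation above the mean of all tested compounds plus 3 SD, computed per campaign excluding outliers beyond control limits, cut at about 13% in these data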
# ADAM10 inh: inhibits human ADAM10; O14672; inhibition, % at 7 µM; 370,000 tested, 0.62% active; recombinant ADAM10, EDANS/DABCYL FRET peptide cleavage, 3 h;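 active = inhibition above a per-campaign cutoff equal to the mean of compounds falling between control-based bounds plus 3 SD, cut at about 20% in these data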;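 also: 0% = DMSO wells while the 100% control is not disclosed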
# Target sequence (O14672 214-748 limits assumed): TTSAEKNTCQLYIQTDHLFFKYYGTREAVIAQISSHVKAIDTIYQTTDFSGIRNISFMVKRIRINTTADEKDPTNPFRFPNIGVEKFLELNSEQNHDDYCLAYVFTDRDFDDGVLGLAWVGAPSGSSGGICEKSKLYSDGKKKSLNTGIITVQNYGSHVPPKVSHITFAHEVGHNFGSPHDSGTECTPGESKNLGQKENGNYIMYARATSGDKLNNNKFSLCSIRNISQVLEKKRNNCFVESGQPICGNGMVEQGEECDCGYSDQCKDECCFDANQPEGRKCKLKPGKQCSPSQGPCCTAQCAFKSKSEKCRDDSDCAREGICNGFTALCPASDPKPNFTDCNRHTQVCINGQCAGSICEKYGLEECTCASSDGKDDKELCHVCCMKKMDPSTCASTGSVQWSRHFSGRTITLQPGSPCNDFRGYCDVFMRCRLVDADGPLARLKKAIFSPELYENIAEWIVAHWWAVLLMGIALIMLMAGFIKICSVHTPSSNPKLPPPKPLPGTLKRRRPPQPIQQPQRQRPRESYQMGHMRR
# ADAM17 inh: inhibitors of human ADAM17. recombinant ADAM17, EDANS/DABCYL FRET peptide cleavage. P78536. AID 720648. 370,000 tested, 0.83% active. inhibition, % at 6.95 µM;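 active = inhibition above the mean of compounds lying between control limits plus 3 SD, set per campaign, cut at about 8.5% in these data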;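 also: 0% = DMSO-only wells as the low control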
# AHR act: activates the human aryl hydrocarbon receptor | P35869 | AHR-responsive luciferase reporter cells, luminescence | activation, % at 5 µM | 320,000 tested, 2.5% active; in the data active = activation above about 47%;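 also: 0% = vehicle wells and 100% = reference agonist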
# rCAG binder: r(CAG) repeat RNA binding; TO-PRO-1 dye displacement fluorescence; 370,000 tested, 1.3% active; inhibition, % at 3 µM; AID 651821;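 active = inhibition above the plate cutoff, the mean of all test compounds on that plate plus 3 SD, cut at about 35% in these data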;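 also: 0% = DMSO alone and 100% = 100 µM mitoxantrone as full dye displacement; higher means more dye released from RNA so lower well fluorescence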
# GRIN3A LBD mod: modulators (binders) of human NR3A ligand-binding domain; NR3A LBD differential scanning fluorimetry, Tm shift; 0% = protein alone, 100% = glycine-bound protein; Tm shift relative to glycine control, % at 25 µM; 340,000 tested, 2.5% active; AID 1259313;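 active = melting temperature shift of at least 10% of the positive control shift, at one fixed dose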
# AHR act cf: confirmation of human aryl hydrocarbon receptor activators; shares compounds with AHR act; human cells, AHR-responsive luciferase reporter, luminescence; activation, % at 9 µM; 2,300 tested, 87% active; AID 2845; in the data active = activation above about 49%;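 also: HepG2 hepatoma cells carrying a DRE-driven firefly luciferase reporter; 0% = vehicle wells and 100% = reference agonist wells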
# PXR act counter: activates human PXR in AHR activator counter-screen; shares compounds with AHR act; cell-based PXR reporter, luciferase luminescence; activation, % at 11.6 µM; 2,300 tested, 88% active; AID 434939; in the data active = activation above about 11%;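 also: human hepatoma DPX-2 cells expressing full-length human PXR; 0% = DMSO and 100% = reference agonist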
# Starred values were filed as active, the others as inactive; i = inactive; . = no result given.
SMILES,proKLK7 act,ADAM10 inh,ADAM17 inh,AHR act,rCAG binder,GRIN3A LBD mod,AHR act cf,PXR act counter
Cc1cccc2c1ncc1c(=O)n(-c3ccccc3)[nH]c12,-1,5,2,136*,7,0,129*,32*
O=C(c1ccc(-c2nc3ccccc3s2)o1)N1CCN(c2ccccc2O)CC1,1,-9,-8,89*,4,-10,85*,37*
Cc1ccc2nc(-c3cccc(NC(=O)c4ccco4)c3)[nH]c2c1,1,2,-3,91*,8,5,92*,16*
COC(=O)c1cccc(Nc2ncnc3ccc(C)cc23)c1,0,-20,-7,13,-2,0,.,.
O=C(Cc1ccc(Br)cc1)N/N=C/c1ccc(-c2cccc(C(=O)O)c2)o1,1,-55,-22,12,31,0,.,.
CCCCN1CN2CCc3ccccc3C2CS1(=O)=O (stereo not given),0,-1,-2,.,-1,.,.,.
Cc1ccc2c(c1)[nH]c1c(=O)n(CCN3CCCCC3)cnc12,-1,-17,-11,94*,-3,-10,105*,76*
O=C(Nc1ccc(S(=O)(=O)Nc2ncccn2)cc1)c1nn(Cc2ccccc2)c(=O)c2ccccc12,1,-4,-3,1,23,-3,.,.
Cc1ccc(COC(=O)CCc2nc3ccccc3c(=O)[nH]2)cc1,0,-4,-2,-2,-1,0,.,.
O=S(=O)(Nc1ccc(-c2nc3cccnc3s2)cc1)c1cccs1,-3,i,i,95*,8,-12,98*,29*
Cc1cc(=O)[nH]c(SCC(=O)Nc2cccc(Cl)c2F)n1,0,3,3,.,4,.,.,.
Cc1ccc(Cn2c(O)c(N=O)c3ccccc32)cc1,-1,11,-1,0,7,0,.,.
Cc1ccccc1Nc1n[nH]c(C)c1[N+](=O)[O-],0,14,3,80*,5,-6,106*,22*
CCC(O)(CC)C(=O)N(Nc1ccc(C)cc1)c1ccc(C)cc1,0,5,4,-2,-6,0,.,.
CCCN(C(=S)Nc1ccccc1)C1CCS(=O)(=O)C1 (stereo not given),0,-7,-4,-1,1,-2,.,.
CCn1nc(C(=O)NNC(=O)c2cc(Cl)ccc2OC)c2ccccc2c1=O,0,1,0,47,6,1,.,.
CN(C)S(=O)(=O)Oc1ccc(Cl)cc1C(=O)Nc1ccc(F)cc1F,-1,-4,-3,81*,0,0,81*,191*
COc1ccccc1NC1=Nc2cccc3cccc1c23,0,-5,-2,10,1,6,.,.
COc1ccccc1C(=O)NCC(=O)N/N=C/c1cn[nH]c1-c1ccccc1,0,-11,-7,156*,-5,3,111*,12*
CCC(CC)NC(=O)CCCSc1nc2ccccc2[nH]1,0,2,2,1,-3,1,.,.
CCOc1ccc2oc(C(=O)NCC(c3ccco3)N(C)C)c(C)c2c1 (stereo not given),2,-63,-22,.,-5,-1,.,.
CCn1c(SCC(=O)Nc2cccc3ccccc23)nnc1-c1cccs1,0,4,2,.,3,.,.,.
COc1ccc(C)cc1S(=O)(=O)NC(C)C(=O)Nc1ccc2c(c1)OCO2 (stereo not given),0,2,-4,3,2,0,.,.
NNc1nc2ccc(Cl)cc2s1,1,-2,5,115*,12,-4,106*,22*
Cc1ccc(NC(=O)c2cccc3cccnc23)cc1,-1,5,-4,121*,7,-5,110*,30*
SMILES,proKLK7 act,ADAM10 inh,ADAM17 inh,AHR act,rCAG binder,GRIN3A LBD mod,AHR act cf,PXR act counter
CCN(C(=O)CSc1nc2n[nH]c(C)c2c(=N)n1-c1ccc(Cl)c(C)c1)c1cccc(C)c1,-1,-6,-1,24,7,-7,.,.
Cc1c(-c2ccc(Br)cc2)nc2ccccn12,2,-99,-31,165*,-2,-2,172*,15*
C#CCNC(=O)C[C@H]1C[C@@]2(C(=O)OC)C(=C[C@H](C(C)(C)C)O[C@@H]2C)N(Cc2ccccc2)C1=O,0,-5,-3,.,0,.,.,.
CC(C)(C)c1csc(NC(=O)C2COc3ccccc3O2)n1 (stereo not given),0,0,2,1,-7,4,.,.
COc1nc(Nc2cccc(F)c2)nc(OC)n1,0,-3,-1,12,-2,-1,.,.
O=C(CSCC(=O)Nc1nc(-c2ccc3c(c2)OCO3)cs1)Nc1nccs1,0,-17,-7,100*,10,-29,63*,27*
CC(NC(=O)c1c(N)[nH]c(C(=O)c2ccc(Cl)cc2)c1-c1ccc(Br)cc1)c1cccc2ccccc12 (stereo not given),0,-9,-5,.,8,.,.,.
Cc1ccc(C2Nc3ccccc3-c3nc4ccccc4n32)o1 (stereo not given),-13,i,-463,116*,23,-1,74*,53*
Cc1cccc(C(=O)N[C@H](C(=O)Nc2ncc(C)s2)C(C)C)c1,0,1,1,104*,-6,1,19,364*
O=C(NCc1ccccc1)C(C1CC1)n1c(=O)c(-c2cc3ccccc3[nH]2)nc2ccccc21 (stereo not given),-36,-344,-120,.,14,.,.,.
Cc1ccc(Nc2ncnc3c2cnn3C)cc1,0,-9,-1,23,-1,-2,.,.
Nc1c(Cl)c(Cl)nc(C(=O)N/N=C/c2cccnc2)c1Cl,0,-5,-3,86*,1,0,78*,40*
c1ccc(-c2nc3c(ccc4ccccc43)[nH]2)nc1,-8,-338,-114,95*,3,-29,138*,11*
O=C(Nc1ccc(Cl)cc1)c1csc(Cc2ccccc2)n1,0,-1,-1,85*,3,1,16,6
CCSc1ncc(/C=N/Nc2ccccc2)n1C,0,3,-2,89*,2,-2,145*,49*
CCc1ccc(NC(=O)c2sccc2-n2cccc2)cc1,0,9,5,102*,0,-4,141*,41*
